# According to PubChem BioAssay:
# The source made the active and inactive calls.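 How the source made its calls: active means z-score of at least 1.8 in each of two replicates, scored against plate mean and spread of sample wells; inactive means the rest.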
# Test: galactose survival enhancers in mitochondrial complex I cybrids – cell-based, galactose medium, ATP luminescence, primary screen (AID 1645843);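 further: positive z means more ATP and so rescue of galactose-driven cybrid death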
# Settings: complex I mutant cybrid cells, 72 h, active compounds read high
row,SMILES,z-score
1,CN(Cc1nc(-c2cccnc2)no1)C(=O)c1nc2ccccc2s1,0.26 (inactive)
2,c1ccc(-n2cc(-c3ccnc(NCc4cnc5ccccn45)n3)cn2)cc1,-1.09 (inactive)
3,CCCc1cc(C(=O)N2CCCC(Cn3cc(CC(C)C)nn3)C2)n[nH]1 (stereo not given),1.21 (inactive)
4,Cc1cc(C)c(CNC(C)CCC(C)C)c(C)c1CO (stereo not given),0.435 (inactive)
5,COc1ccc(CN2CCN(c3nccc(-c4c(C)nn(C)c4C)n3)CC2=O)cc1,1.14 (inactive)
6,Cc1nc(C(=O)N(Cc2cccnc2)Cc2ccc3c(c2)OCO3)cs1,-0.675 (inactive)
7,CC(C)Oc1ccc(Cl)cc1-c1nnc2ccccn12,-0.805 (inactive)
8,CC(CCCC(C)(C)O)CCNCC1(c2ccccc2)CCOCC1 (stereo not given),-0.5 (inactive)
9,CCc1cc(-c2cccc(C)c2C)nc(N(C)C)n1,1.21 (inactive)
10,COc1ccc(CC(=O)NCc2cccc(SC)c2)cc1,0.19 (inactive)
11,CCC(CC)(CCC#N)CNC1CCOC(C)(C)C1 (stereo not given),-0.485 (inactive)
12,Cc1ccc2c(C(=O)N3CCCC3)cc(-c3cnn(C(C)C)c3)nc2c1,-0.36 (inactive)
13,Cc1cnc(NCCCn2ncc3ccccc32)nc1-c1cnn(C)c1,0.065 (inactive)
14,CCc1nc(C)ccc1OCC(=O)N1CCc2[nH]nc(C3CC3)c2C1,-0.685 (inactive)
15,CC(C)n1cc(-c2cc(C(=O)N3CCC(C)(C)C3)c3ccc(F)cc3n2)cn1,0.14 (inactive)
16,Clc1cccn2c(-c3ccccc3OC3CCCC3)nnc12,0.365 (inactive)
17,O=c1cc(-c2ccccc2Cl)nc(-c2ccc(CN3CC[C@H](O)C3)cc2)[nH]1,0.305 (inactive)
18,COc1ccc(CNCC2COCCO2)cc1OC (stereo not given),3.29 (active)
19,Cc1occc1C(=O)Nc1ccccc1C(=O)N(C)Cc1ccccn1,-0.21 (inactive)
20,CC(=O)c1cc(CC(=O)NCc2cc(F)c(F)cc2F)cs1,-0.01 (inactive)

row,SMILES,z-score
1,CC(C)(O)c1cn(C2CCN(C(=O)C3CC34CCCC4)CC2)nn1 (stereo not given),-0.475 (inactive)
2,Cn1ccnc1-c1ccccc1C(=O)N1CCN(Cc2cccc(F)c2)CC1,0.355 (inactive)
3,Cc1nn(C)c(C)c1-c1ccnc(NCCc2nc(-c3ccccn3)no2)n1,-0.395 (inactive)
4,Cc1ccc(C(=O)N2CCNC(=O)C2Cc2ccccc2)cc1F (stereo not given),-0.505 (inactive)
5,O=C1CCCc2occ(C(=O)N3CCc4[nH]nc(C5CCC5)c4C3)c21,0.15 (inactive)
6,Cc1ccn2cc(Cn3cnc4ccc(F)cc4c3=O)nc2c1,0.645 (inactive)
7,O=C(CCC1CC1)Nc1ccnn1C1CCCCC1,0.01 (inactive)
8,Nc1ncc(-c2ccc(Cl)cc2Cl)cn1,-0.065 (inactive)
9,Cc1ccc(Nc2nc(N)nc(-c3ccc(C(=O)N(C)C)cc3)n2)cc1,2.23 (active)
10,Cc1nsc(NC(=O)N2CCCC2C)n1 (stereo not given),-0.04 (inactive)
11,CCC(CC)(CCC#N)CNC1COC2(CCCCC2)C1 (stereo not given),-0.53 (inactive)
12,Cc1cc(NC(=O)CCC2CC2)n(C(C)C)n1,-0.44 (inactive)
13,CC(=O)c1c(C)cc(C)c(CNC(C)CCCC(C)(C)O)c1C (stereo not given),-0.52 (inactive)
14,O=C(C1CCCCCC1)N1CCC(Cn2cc(CCO)nn2)CC1,-0.51 (inactive)
15,Cc1nn(C)cc1-c1ccnc(N2CCCC(c3nc4c(C)cccc4[nH]3)C2)n1 (stereo not given),-1.2 (inactive)
16,CCn1c(C)nc2cc(OC3(C(=O)O)CCCCC3)ccc21,-0.565 (inactive)
17,CCC(Nc1ncc(C)c(-c2cnn(C)c2)n1)c1nc2ccc(C)cc2[nH]1 (stereo not given),-0.955 (inactive)
18,O=C(Nc1ccncc1)c1ccc2c(c1)OCCO2,0.445 (inactive)
19,O=C(C1CCCCCC1)N1CCCC(Cn2cc(-c3ccccn3)nn2)C1 (stereo not given),-0.33 (inactive)
20,Cc1ccc(C(=O)N2CCNC(=O)C2Cc2ccccc2)c(F)c1 (stereo not given),-0.535 (inactive)
